The nature of assay [1]: ACEA_ER_80hr: ACEA Biosciences xCELLigence Real-Time Cell Analysis on Estrogen Receptor Agonism for Proliferation (AID 2282667; active = hit-call score of the fitted dose curve at least 0.9, where 1 is the maximum). The conditions noted are these: T47D proliferation, impedance (xCELLigence), 80 h. The essentials: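 Impedance readout (RT-CES) of T47D proliferation at 80 h post-dose; gain of signal vs DMSO baseline. Compounds: 8 conc, 1:4 serial, top 100 uM final, ≤0.5% DMSO; biological duplicate.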

Assay [2] deals with CCAAT/enhancer-binding protein beta (Homo sapiens) (UniProt P17676). As to the kind of experiment: ATG_C_EBP_CIS: Attagene CIS-FACTORIAL HepG2 Assay for human CCAAT/Enhancer Binding Protein (C/EBP) beta (AID 2282927). The conditions noted are these: HepG2 Attagene cis-factorial transcription factor reporter; actives raise or lower the signal. In outline:
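Following a 24 h incubation with test chemical, transfected HepG2 cells yielded RNA whose reporter transcripts were quantified by RT-PCR and fluorescent capillary electrophoresis, with DMSO serving as baseline for bidirectional fitting.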

The nature of assay [3]: ATG_CMV_CIS: Attagene CIS-FACTORIAL HepG2 Assay for human CMV (Internal Marker) (AID 2282928).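 Note: endpoint acts as a background internal control marker rather than a target.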 Particulars: HepG2 CMV promoter reporter, transcription factor profiling; actives raise or lower the signal. In outline: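 CMV internal-marker background readout in transiently transfected HepG2 cells bearing cis-regulated reporter units. Reporter mRNA is measured 24 h after dosing by RT-PCR and capillary electrophoresis, with bidirectional fitting against DMSO.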

Assay [4] can be described thus: ATG_DR4_LXR_CIS: Attagene CIS-FACTORIAL HepG2 Assay for human Liver X Receptor (LXR), DR4 submotif (AID 2282929). Particulars: HepG2 Attagene DR4 cis-reporter, mRNA transcription; actives raise or lower the signal. The essentials: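 Fluorescence intensity of labelled reporter cDNA fragments, separated by capillary electrophoresis, gives the signal. HepG2 cells bearing cis-regulated reporter constructs were treated 24 h; activity fitted bidirectionally relative to DMSO negative control.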

Assay [5] concerns the target Aryl hydrocarbon receptor (Homo sapiens) (UniProt P35869). As to the kind of experiment: ATG_Ahr_CIS: Attagene CIS-FACTORIAL HepG2 Assay for human Aryl Hydrocarbon Receptor (Ahr) (AID 2282930). The conditions noted are these: HepG2 AhR cis-factorial reporter transcription; actives raise or lower the signal. In outline: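 Values derive from bidirectional fitting against DMSO negative control. Underlying signal: cis-element reporter mRNA in transiently transfected HepG2, harvested 24 h post-dose and measured by RT-PCR plus capillary electrophoresis.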

A short description of assay [6]: ATG_AP_2_CIS: Attagene CIS-FACTORIAL HepG2 Assay for human Activator Protein 2 (AP-2) (AID 2282932). Particulars: HepG2 AP-2 cis-reporter, Attagene transcription factor profiling; actives raise or lower the signal. The essentials:
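HepG2 cells were transiently transfected with multiple cis-promoter reporter transcription units and dosed for 24 h. Reporter mRNA was measured by RT-PCR with capillary electrophoresis fluorescence; bidirectional fits relative to DMSO baseline.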

Assay [7] in a line: ATG_BRE_CIS: Attagene CIS-FACTORIAL HepG2 Assay for human Bone Morphogenetic Protein (BMP) Response Element (BRE) (AID 2282933). The conditions noted are these: HepG2 BMP response element reporter, Attagene transcription factor profiling; actives raise or lower the signal. The essentials: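 Fluorescence-labelled reporter cDNA fragments, separated by capillary electrophoresis, gave the signal for this component of a 52-readout multiplex. HepG2 cells were transfected, exposed to chemicals for 24 h, and compared with DMSO using bidirectional fitting.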

The target in assay [8] is Retinoic acid receptor alpha (Homo sapiens) (UniProt P10276). The experiment in a line: ATG_DR5_RAR_CIS: Attagene CIS-FACTORIAL HepG2 Assay for human Retinoic Acid Receptor Alpha (RARE), DR5 submotif (AID 2282934). Particulars: HepG2 Attagene cis-factorial RARE DR5 reporter, mRNA; actives raise or lower the signal. The essentials: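 Endpoint fitted in both directions relative to DMSO as negative control. It reflects DR5 cis-element reporter mRNA induction in transiently transfected HepG2 cells, measured 24 h after dosing through RT-PCR and fluorescent capillary electrophoresis.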
Retinoic acid receptor alpha (Homo sapiens), sequence (P10276 whole entry, looked up): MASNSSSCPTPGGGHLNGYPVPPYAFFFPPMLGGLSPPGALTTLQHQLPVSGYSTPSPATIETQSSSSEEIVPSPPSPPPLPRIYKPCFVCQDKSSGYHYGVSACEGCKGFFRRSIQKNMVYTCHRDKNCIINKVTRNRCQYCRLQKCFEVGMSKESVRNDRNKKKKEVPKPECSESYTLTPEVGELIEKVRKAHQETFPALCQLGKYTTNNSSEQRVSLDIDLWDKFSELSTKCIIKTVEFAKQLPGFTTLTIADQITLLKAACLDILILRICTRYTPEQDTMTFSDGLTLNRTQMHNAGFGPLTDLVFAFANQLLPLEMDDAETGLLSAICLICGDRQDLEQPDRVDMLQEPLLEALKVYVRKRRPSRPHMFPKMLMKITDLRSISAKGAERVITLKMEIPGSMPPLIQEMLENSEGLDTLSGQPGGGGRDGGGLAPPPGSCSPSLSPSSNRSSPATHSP

Assay [9] has as its target Transcription factor E2F1 (Homo sapiens) (UniProt Q01094). As to the kind of experiment: ATG_E2F_CIS: Attagene CIS-FACTORIAL HepG2 Assay for human E2F Transcription Factor 1 (AID 2282935). Particulars: HepG2 Attagene cis-reporter, E2F reporter RNA transcripts; actives raise or lower the signal. The essentials:
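HepG2 cells transiently transfected with multiplexed cis-element reporter units, dosed for 24 h. Reporter mRNA measured by RT-PCR, 6-FAM primer-extension labeling, HpaI digestion and capillary electrophoresis; bidirectional fit versus DMSO baseline.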

Assay [10] is described as follows: ATG_E_Box_CIS: Attagene CIS-FACTORIAL HepG2 Assay for human Enhancer Box (E-box) (AID 2282936). The conditions noted are these: HepG2 E-box cis-reporter transcription, actives raise or lower the signal. In outline: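 HepG2 cells transiently transfected with multiplexed cis-element reporter units sensing endogenous transcription factor activity; 24 h compound exposure. Reporter mRNA measured by RT-PCR, 6-FAM primer extension, HpaI digestion and capillary electrophoresis; bidirectional fit versus DMSO.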

Assay [11] can be described thus: ATG_M_61_CIS: Attagene CIS-FACTORIAL HepG2 Assay for M61 Transcription Factor (Internal Marker) (AID 2282937). Particulars: HepG2 Attagene CIS-FACTORIAL M61 internal marker reporter; actives raise or lower the signal. In outline:
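Endogenous transcription factor activity in HepG2 is read through transiently transfected cis-element reporter units. After 24 h dosing, RNA undergoes reverse transcription, PCR and primer extension with 6-FAM before capillary electrophoresis; DMSO-referenced bidirectional fit.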

A short description of assay [12]: ATG_EGR_CIS: Attagene CIS-FACTORIAL HepG2 Assay for human Early Growth Response 1 (EGR1) (AID 2282938). Particulars: HepG2 Attagene CIS-FACTORIAL EGR reporter mRNA; actives raise or lower the signal. The essentials: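 Activity is taken as induction or loss of reporter mRNA versus DMSO, fitted bidirectionally. Transcripts from cis-regulated reporter units in transiently transfected HepG2 were measured after 24 h by RT-PCR with capillary electrophoresis.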

Assay [13] can be described thus: ATG_M_19_CIS: Attagene CIS-FACTORIAL HepG2 Assay for M19 Transcription Factor (Internal Marker) (AID 2282939). Particulars: HepG2 Attagene CIS-FACTORIAL M19 internal marker reporter; actives raise or lower the signal. The essentials:
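HepG2, MRTU transient transfection, 24 h dosing. Total RNA → RT-PCR → 6-FAM primer extension → HpaI digest → CE fluorescence. Bidirectional curve fit, DMSO negative control.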

Assay [14] can be described thus: ATG_ERE_CIS: Attagene CIS-FACTORIAL HepG2 Assay for Estrogen Response Element (ERE) (AID 2282940). The conditions noted are these: HepG2 ERE cis-reporter, Attagene RNA transcript; actives raise or lower the signal. The essentials: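 After a 24 h chemical treatment, RNA from reporter-transfected HepG2 cells is reverse-transcribed, PCR-amplified and fluorescently labelled. Fragments separated by capillary electrophoresis give reporter signal; DMSO serves as negative control.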

The nature of assay [15]: ATG_Ets_CIS: Attagene CIS-FACTORIAL HepG2 Assay for human Erythroblast Transformation Specific (ETS) (AID 2282941). Particulars: HepG2 ETS cis-reporter transcription, actives raise or lower the signal. In outline: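 HepG2 cells transfected with multiple cis-regulated reporter units measuring endogenous ETS-driven transcription, 24 h after dosing. Reporter mRNA quantified by RT-PCR with capillary electrophoresis; bidirectional fit relative to DMSO.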

In assay [16] the target is Hepatocyte nuclear factor 3-beta (Homo sapiens) (UniProt Q9Y261). The experiment in a line: ATG_FoxA2_CIS: Attagene CIS-FACTORIAL HepG2 Assay for human Forkhead box A2 (FOXA2) (AID 2282942). The conditions noted are these: HepG2 cis-reporter transcription factor activity, 24 h; actives raise or lower the signal. The essentials: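 Reporter transcript induction is measured by fluorescence after capillary electrophoresis of RT-PCR products from HepG2 cells exposed 24 h. Cis-regulated reporter units report endogenous factor activity; curves fitted both directions against DMSO.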
Hepatocyte nuclear factor 3-beta (Homo sapiens), sequence (Q9Y261 whole entry, looked up): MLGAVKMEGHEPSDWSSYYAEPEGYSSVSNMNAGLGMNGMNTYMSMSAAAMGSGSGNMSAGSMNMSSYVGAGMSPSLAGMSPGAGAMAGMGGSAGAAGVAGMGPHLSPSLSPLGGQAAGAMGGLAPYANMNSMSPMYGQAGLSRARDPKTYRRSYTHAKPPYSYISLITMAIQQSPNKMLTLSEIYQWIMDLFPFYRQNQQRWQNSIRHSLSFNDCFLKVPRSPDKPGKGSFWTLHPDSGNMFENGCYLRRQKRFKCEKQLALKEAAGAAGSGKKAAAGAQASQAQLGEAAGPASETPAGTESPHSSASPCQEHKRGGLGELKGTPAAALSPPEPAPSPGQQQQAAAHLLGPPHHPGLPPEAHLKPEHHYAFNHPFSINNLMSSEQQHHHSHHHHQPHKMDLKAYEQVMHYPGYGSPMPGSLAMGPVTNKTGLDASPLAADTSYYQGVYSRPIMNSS

Assay [17] is described as follows: ATG_GATA_CIS: Attagene CIS-FACTORIAL HepG2 Assay for human GATA Binding Protein (AID 2282944). Particulars: HepG2 GATA cis-element reporter, Attagene multiplex mRNA; actives raise or lower the signal. In outline: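 Cells: HepG2, transiently transfected with cis-regulated reporter transcription units. Exposure: 24 h. Detection: RT-PCR plus capillary electrophoresis of FAM-labeled fragments. Analysis: bidirectional, DMSO as baseline.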

Assay [18] can be described thus: ATG_AP_1_CIS: Attagene CIS-FACTORIAL HepG2 Assay for human Activator Protein 1 (AP-1) (AID 2282931). Particulars: HepG2 Attagene cis-factorial AP-1 reporter mRNA; actives raise or lower the signal. In outline: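 Multiplexed HepG2 reporter assay, 24 h dosing. mRNA induction detected by RT-PCR plus capillary electrophoresis. Activity fitted in both directions against DMSO.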

Assay [19] is described as follows: ATG_FoxO_CIS: Attagene CIS-FACTORIAL HepG2 Assay for human Forkhead box O (FoxO) (AID 2282943). Particulars: HepG2 Attagene cis-reporter, FoxO element, mRNA; actives raise or lower the signal. In outline:
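Values reflect reporter mRNA induction or loss in HepG2 cells 24 h post-dosing, fitted bidirectionally with DMSO as negative control and baseline. Detection used RT-PCR and fluorescence capillary electrophoresis.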

The structures appear in SMILES notation. Inconclusive results are not listed. Activity calls are given as the source filed them. Rule for the calls, unless noted: active = hit-call score of the fitted dose curve at least 0.9, where 1 is the maximum; inactive = score below 0.9.

In PubChem BioAssay (EPA / NIEHS) one finds outcome and AC50 data, which are given here for 4 compounds.

Transcription factor E2F1 (Homo sapiens), sequence (Q01094 whole entry, looked up): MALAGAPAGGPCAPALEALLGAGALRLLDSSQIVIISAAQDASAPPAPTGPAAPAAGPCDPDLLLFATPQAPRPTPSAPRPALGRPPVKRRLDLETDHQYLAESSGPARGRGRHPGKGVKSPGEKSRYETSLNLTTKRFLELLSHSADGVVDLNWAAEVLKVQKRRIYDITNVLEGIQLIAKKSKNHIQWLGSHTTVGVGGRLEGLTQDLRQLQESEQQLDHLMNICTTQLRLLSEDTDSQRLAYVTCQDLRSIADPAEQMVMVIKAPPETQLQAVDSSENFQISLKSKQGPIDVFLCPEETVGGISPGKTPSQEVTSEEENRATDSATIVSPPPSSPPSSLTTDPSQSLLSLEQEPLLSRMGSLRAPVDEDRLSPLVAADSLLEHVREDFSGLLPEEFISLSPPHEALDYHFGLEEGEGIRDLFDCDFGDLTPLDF
Aryl hydrocarbon receptor (Homo sapiens), sequence (P35869 whole entry, looked up): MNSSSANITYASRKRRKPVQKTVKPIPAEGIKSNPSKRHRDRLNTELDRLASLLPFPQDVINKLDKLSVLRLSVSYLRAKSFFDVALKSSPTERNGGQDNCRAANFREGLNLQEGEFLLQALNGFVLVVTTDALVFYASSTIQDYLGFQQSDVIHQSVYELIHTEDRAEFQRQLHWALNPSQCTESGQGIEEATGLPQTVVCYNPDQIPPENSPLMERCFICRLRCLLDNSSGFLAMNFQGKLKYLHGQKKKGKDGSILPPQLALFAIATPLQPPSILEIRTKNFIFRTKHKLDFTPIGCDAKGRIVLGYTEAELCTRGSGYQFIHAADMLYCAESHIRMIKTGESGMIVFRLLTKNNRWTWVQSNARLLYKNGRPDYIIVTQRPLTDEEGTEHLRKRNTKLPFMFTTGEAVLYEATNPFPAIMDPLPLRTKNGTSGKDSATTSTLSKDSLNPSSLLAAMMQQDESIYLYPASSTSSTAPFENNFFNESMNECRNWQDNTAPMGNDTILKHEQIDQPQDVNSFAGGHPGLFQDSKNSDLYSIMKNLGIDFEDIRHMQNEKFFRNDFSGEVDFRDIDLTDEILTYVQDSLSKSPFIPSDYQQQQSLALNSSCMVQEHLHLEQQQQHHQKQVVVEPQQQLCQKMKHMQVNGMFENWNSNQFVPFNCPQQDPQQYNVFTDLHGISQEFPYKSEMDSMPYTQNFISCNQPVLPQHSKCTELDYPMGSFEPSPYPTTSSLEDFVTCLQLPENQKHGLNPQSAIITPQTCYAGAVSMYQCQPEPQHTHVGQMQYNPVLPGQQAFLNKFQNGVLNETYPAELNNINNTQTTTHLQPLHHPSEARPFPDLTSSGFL
CCAAT/enhancer-binding protein beta (Homo sapiens), sequence (P17676 whole entry, looked up): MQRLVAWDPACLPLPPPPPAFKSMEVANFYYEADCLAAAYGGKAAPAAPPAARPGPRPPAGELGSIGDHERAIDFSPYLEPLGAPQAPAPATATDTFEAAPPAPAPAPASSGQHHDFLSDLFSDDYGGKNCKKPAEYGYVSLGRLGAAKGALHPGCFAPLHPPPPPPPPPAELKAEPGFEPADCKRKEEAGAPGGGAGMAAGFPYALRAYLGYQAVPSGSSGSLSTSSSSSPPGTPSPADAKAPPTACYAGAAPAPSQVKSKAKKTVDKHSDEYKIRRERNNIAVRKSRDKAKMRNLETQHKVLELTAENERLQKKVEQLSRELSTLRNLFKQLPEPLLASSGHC

Consider `[Cl][Sc]([Cl])[Cl]`, for which the result in [1], in assay [2], in assay [3], in assay [4], in assay [6] and in assay [7] was inactive. The result in [8], in assay [9], in [10], in [11], in assay [12] and in assay [13] was inactive. Further, the compound was called inactive in [14], in assay [15], in assay [16] and in assay [17]. For the same compound, the AC50 in [5] is 188 nM (active).

As for `CC1C(C)(C)C2=C(C(=O)CCC2)C1(C)C` (configuration not stated), the compound was called inactive in assay [1], in assay [2], in assay [3], in assay [4], in [5] and in assay [18]. In addition, the call in assay [6], in [7], in assay [8], in assay [9], in assay [10] and in [11] was inactive. The result in assay [12], in assay [13], in assay [15], in [16], in assay [19] and in assay [17] was inactive.

As for `CCOC(=O)[C@H](O)[C@@H](O)C(=O)OCC`, the call in assay [1], in assay [2], in assay [3], in assay [4], in assay [5] and in [18] was inactive. In addition, the call in assay [6], in assay [7], in assay [8], in assay [9], in assay [10] and in assay [11] was inactive. In addition, the outcome in assay [12], in [13], in [14], in assay [15], in [16] and in assay [19] was inactive. In addition, the outcome in assay [17] was inactive.

Take `C=CC(C)(O)CC/C=C(\C)CC` (configuration not stated): the call in assay [1], in assay [2], in assay [3], in assay [4], in assay [5] and in [18] was inactive. Besides, the call in assay [6], in assay [7], in assay [8], in assay [9], in [10] and in assay [11] was inactive. In addition, the call in assay [13], in assay [14], in assay [15], in assay [16], in assay [19] and in assay [17] was inactive.

What is called AC50 is the concentration at which the activity in the assay is half-maximal.
